Inconclusive results are not listed. Calls of active or inactive are those of the source. Calls follow the shape of the dose curve; as a rule, active = well fitted curve in the direction sought with a large enough effect; inconclusive = small, poorly fitted or top-dose-only effect, or another doubt; inactive = no such curve, though single readings can be large; an effect the other way counts as inactive or inconclusive.
What was measured:
C33A = test: Primary qHTS to identify gynecologic anti-cancer compounds using libraries of approved drugs and bioactive compounds (AID 1345084); settings: Gynecologic cancer cell panel viability, ATPlite luminescence, 48 h; series mostly up to 57.5 µM; also: nearly all actives have a fitted effect of over 55% in size
Outline: (§1)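 Cytotoxicity screen measuring ATP content by luciferase luminescence. Each compound is applied at five concentrations for 48 h at 37 C with 5% CO2.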

CASKI = test: as above; settings: Gynecologic cancer cell panel viability, ATPlite luminescence, 48 h; series mostly up to 57.5 µM
Outline: as §1

Es-2 = test: as above; settings: Gynecologic cancer cell panel viability, ATPlite luminescence, 48 h; series mostly up to 57.5 µM
Outline: as §1

HeLa = test: as above; settings: Gynecologic cancer cell panel viability, ATPlite luminescence, 48 h; series mostly up to 57.5 µM
Outline: as §1

Hek293T = test: as above; settings: Gynecologic cancer cell panel viability, ATPlite luminescence, 48 h, control line for the selectivity index; series mostly up to 57.5 µM
Outline: as §1

JEG-3 = test: as above; settings: Gynecologic cancer cell panel viability, ATPlite luminescence, 48 h; series mostly up to 57.5 µM
Outline: as §1

PA-1 = test: as above; settings: Gynecologic cancer cell panel viability, ATPlite luminescence, 48 h; series mostly up to 57.5 µM
Outline: as §1

Tov-21-G = test: as above; settings: Gynecologic cancer cell panel viability, ATPlite luminescence, 48 h; series mostly up to 57.5 µM
Outline: as §1

Tov112D = test: as above; settings: Gynecologic cancer cell panel viability, ATPlite luminescence, 48 h; series mostly up to 57.5 µM
Outline: as §1

[1] = Drug repurposing screens with cells derived from glioblastoma tumor samples (AID 1345199); settings: GBM patient neurospheres viability, ATP luminescence, 48 h; for activity, negative = cell killing: tumour line C; also: potency is read from the fitted curve at half-maximal effect; as to all read-outs here: nearly all actives have a fitted effect of over 40% in size
Outline: (§2)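 Primary testing used CD133+ neurospheres from four GBM patients, seven concentrations, 48 h exposure and ATP-based viability; confirmation added three slower-growing patient lines.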

astro = test: as above; settings: viability, ATP luminescence, 48 h; series mostly up to 45.9 µM
Outline: as §2

MKL-1 = test: qHTS assay to identify novel small-molecules to repurpose for Merkel cell carcinoma treatment (AID 1296009); settings: MCC and control cell lines, CellTiter-Glo viability, 72 h; series mostly up to 46 µM; also: nearly all actives have a fitted effect of over 60% in size; also: potency is read from the fitted curve at half-maximal effect
Outline: (§3)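 CellTiter-Glo luminescence after 72 hr compound exposure at 37 degree celsius gave cell viability. Libraries NPC and MIPE were run as 8- and 11-point dose responses; RLUs normalized to DMSO (negative) and no-cell (cytotoxicity) controls.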

MKL-2 = test: as above; settings: MCC and control cell lines, CellTiter-Glo viability, 72 h; series mostly up to 46 µM
Outline: as §3

WaGa = test: as above; settings: MCC and control cell lines, CellTiter-Glo viability, 72 h; series mostly up to 46 µM
Outline: as §3

NIH3T3 = test: as above; settings: MCC and control cell lines, CellTiter-Glo viability, 72 h; at 44.8 µM (top of the series) unless noted
Outline: as §3

UISO = test: as above; settings: MCC and control cell lines, CellTiter-Glo viability, 72 h; series mostly up to 46 µM
Outline: as §3

[2] = qHTS assay to identify inhibitors of the type 1 interferon - major histocompatibility complex class I in skeletal muscle: Counter screen cell viability and HiBit confirmation (AID 1347412); settings: iHSKM muscle cells + IFN-b, HiBiT or CellTiter-Glo, 24 h, at 45.9 µM (top of the series); also: nearly all actives have a fitted effect of over 60% in size
Outline: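 Luminescence read-out: Nano-Glo HiBiT lytic signal from C-terminally HiBiT-tagged HLA-B in CRISPR-edited human myoblasts, plus CellTiter Glo ATP as viability counter screen. IFN-beta 4.0 ng/ml; 24 hrs treatment at 37 C, 5% CO2.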
% is scaled to controls: 0 for no effect and ±100 for the full control effect.

CCCCN(CCCC)CCC(O)c1cc2c(Cl)cc(Cl)cc2c2cc(C(F)(F)F)ccc12 (centres undefined)
active: Potency ([1]; tumour line A) 11.2 µM | Potency ([1]; tumour line B) 10 µM | Potency ([1]; tumour line D) 11.2 µM
inactive: Potency (C33A) | Potency (CASKI) | Potency (Es-2) | Potency (HeLa) | Potency (Hek293T) | Potency (JEG-3) | Potency (PA-1) | Potency (Tov-21-G) | Potency (Tov112D) | activity, negative = cell killing ([1]; at 20 µM (top of the series)) -14% | Potency (astro)

C[C@H](Cc1ccc(O)c(O)c1)[C@@H](C)Cc1ccc(O)c(O)c1
active: Potency (MKL-1) 11.8 µM | Potency (MKL-2) 18.7 µM | Potency (WaGa) 18.7 µM

CN1CCC(=C2c3ccccc3CCc3sccc32)CC1
inactive: Potency (MKL-1) | outcome (NIH3T3) | Potency (UISO) | Potency (WaGa) | Potency (CASKI) | Potency (Es-2) | Potency (HeLa) | Potency (Hek293T) | Potency (JEG-3) | Potency (PA-1) | Potency (Tov-21-G) | Potency (Tov112D)

NC(=NCc1ccccc1)NC(=O)c1nc(Cl)c(N)nc1N
inactive: Potency (MKL-1) | Potency (UISO) | Potency (WaGa) | activity change, negative = inhibition ([2]; HiBiT) -27.7% | activity change, negative = inhibition ([2]; Viability) -20.2%

O=C1c2ccccc2-c2n[nH]c3cccc1c23
inactive: activity, negative = cell killing ([1]; at 46.1 µM (top of the series)) -13.2%
active: Potency (MKL-1) 3.32 µM | Potency (WaGa) 2.64 µM | Potency ([1]; tumour line D) 12.6 µM | Potency (astro) 10 µM

From PubChem BioAssay (NCATS)
